Source: PubChem
BoNT-A LC inh2 – BoNT A light chain protease inhibition. inhibition, % at 10 µM. 360,000 tested, 0.17% active. multiplex microsphere protease substrate cleavage, flow cytometry
Bead autofluor – flagged as autofluorescent in microsphere protease counterscreen | compound autofluorescence counterscreen, microsphere flow cytometry; active compounds read high | 360,000 tested, 3.1% active | fluorescence intensity (test concentration not listed) | AID 624483; in the data active = fluorescence intensity above about 16000; inconclusive = no clear call, values can overlap the other calls
Anthrax LF prot – blocks Bacillus anthracis lethal factor protease. P15917. multiplex microsphere protease cleavage assay, LF. inhibition, % at 10 µM. 360,000 tested, 0.12% active. AID 588501
BH1578 lux ind – induces V. cholerae light production without autoinducers; V. cholerae BH1578 lux reporter, luminescence, 6 h; activation, % at 18.7 µM; 350,000 tested, 0.16% active; in the data active = activation mostly above about 9.7%, no sharp cut-off; inconclusive = no clear call, values can overlap the other calls; inactive = mostly below about 3.7%
BoNT-F LC inh – inhibitors of Botulinum neurotoxin F light chain protease | inhibition, % at 10 µM | AID 588497 | 360,000 tested, 0.22% active | Multiplex microsphere protease cleavage assay, flow cytometry; in the data active = inhibition above about 35%, passing the limit was not always enough; inconclusive = no clear call, values can overlap the other calls
Numbers stand for hits; . = inactive; ? = inconclusive; / = no result shown; + = active, no number. Sampled rows, rich in hits. Any-hit rate of the full collection: about 3.5%. Rule as the data show it, unless noted: active = inhibition above about 30%; inconclusive = no clear call, values can overlap the other calls; inactive = below that.

SMILES	BoNT-A LC inh2	Bead autofluor	Anthrax LF prot	BH1578 lux ind	BoNT-F LC inh
CC(=O)NC(CC(=O)OCC(=O)N1CCc2ccccc21)c1ccccc1 (stereo unspecified)	.	.	.	.	.
c1ccc2c(c1)CCc1ccccc1C2=C1CCNCC1	?	?	.	.	?
O=C(CCCc1nc(-c2ccccc2)no1)Nc1cccnc1	.	.	.	.	.
O=C(O)C1OC2OC3(CCCCC3)OC2C2OC3(CCCCC3)OC12 (stereo unspecified)	.	.	.	.	35.7
COc1ccc(CNC(=O)CSc2nnc(C)c(=O)[nH]2)cc1	.	.	.	.	.
COc1ccc(OC)c(-c2nnc3n2N=C(c2ccc(OC)c(OC)c2)CS3)c1	.	.	.	.	.
C=CCN(c1ccccc1OC)S(=O)(=O)c1cccc(C(=O)NCC(c2ccc(OC)cc2)N2CCCC2)c1 (stereo unspecified)	.	23106	.	.	.
COc1ccc(C(=O)NC2(C(F)(F)F)N=C3SCCN3C2=O)cc1 (stereo unspecified)	.	.	.	.	.
COc1ccc(Br)cc1C1NC(=O)NC(C)=C1C(=O)N(C)C (stereo unspecified)	.	.	.	.	.
COC(=O)c1cc(S(=O)(=O)N2CCC(C)CC2)ccc1F	.	22718	.	.	.
O=C(CN1C(=O)C(=O)c2ccccc21)NC1CCCCC1	?	21596	.	.	.
COc1ccccc1CC(=O)NC1CCCCCC1	.	.	.	.	.
CCN(CC)c1ccc(C(=O)O)cc1	.	.	.	.	.
CCc1sc(C(=O)NCCCn2ccnc2)cc1Br	.	.	.	.	.
CCN1C(=O)/C(=C/C=C2/Sc3ccccc3N2CCO)SC1=S	.	.	.	236	.
COc1cccc(-c2cc(C(=O)N3CCCc4ccccc43)no2)c1	.	.	.	.	.
c1ccc(Cn2nnc3c(N4CCc5ccccc5C4)ncnc32)cc1	.	20729	.	.	.
COc1ccccc1C1Nc2ccccc2NC2=C1C(=O)CC(C)(C)C2 (stereo unspecified)	.	.	.	.	36.6
CC(NC(=O)c1ccccc1Br)c1nnc(SCc2ccc([N+](=O)[O-])cc2)n1C (stereo unspecified)	.	19315	.	.	.
COC(=O)Cn1c2ccc(F)cc2c2nc(C)sc21	.	22219	.	.	.
Cn1cc(-c2coc3c(C(=O)NCc4cccs4)cccc23)cn1	.	.	.	.	.
COc1ccc2nc(NC(=O)CSc3nnc(C)s3)sc2c1	.	21301	.	.	.
Fc1ccc(-c2n[nH]c(=S)c3ccccc23)cc1	.	.	.	.	.
CCN(CCn1cccn1)C(=O)C1CCC(=O)N(CCN2CCOCC2)C1 (stereo unspecified)	.	.	.	.	.
CC(=NNC(=S)N1CCN(C2CCCCCC2)CC1)c1ccccn1	82	.	92	.	74
SMILES	BoNT-A LC inh2	Bead autofluor	Anthrax LF prot	BH1578 lux ind	BoNT-F LC inh
Cc1ccc(-c2noc(CN(C(=O)C(c3ccccc3)c3ccccc3)C(C)C)n2)cc1	.	23813	.	.	.
COc1ccc(-c2noc(CCC(=O)NCc3cccnc3)n2)cc1OC	.	.	.	.	.
Cc1ccccc1Oc1ncccc1C(=O)/C(C#N)=C/N(C)C	.	23141	.	.	.
COc1cccc2cc(C(=O)NC(C)C3CCCO3)c(=O)oc12 (stereo unspecified)	.	16163	.	.	.
O=C(c1cc2nc(-c3ccc(F)cc3)cc(C(F)(F)F)n2n1)N1CCOCC1	.	.	.	.	.
CCn1cc(CN2CCN(CCc3ccccc3)C(CCO)C2)c(C)n1 (stereo unspecified)	.	.	.	.	.
Cc1nc(SCC(=O)NC(C)c2ccccc2)c2oc3ccccc3c2n1 (stereo unspecified)	.	19999	.	.	.
Cc1nn(Cc2c(F)c(F)c(F)c(F)c2F)c(C)c1NC(=O)c1c([N+](=O)[O-])cnn1C	.	22419	.	.	.
CSc1nc2n(n1)C(c1cc(Br)ccc1F)C(C(=O)N(C)C)=C(C)N2 (stereo unspecified)	.	20105	.	.	.
CC1(C(=O)N2CCOCC2)CCCCC1	.	.	.	.	?
CCN1CCN(C2=CC3=CC(=C(C#N)C#N)CCC3CC2)CC1 (stereo unspecified)	.	30604	.	.	48
CC(C)OCCCNC(=O)c1ccncc1	.	18964	.	.	.
CC(C)(C)c1ccc(C(=O)N2CCC(C(=O)NCC3CCCO3)CC2)cc1 (stereo unspecified)	.	22225	.	.	.
COC(=O)CSc1nnc(CNC(=O)c2ccc(S(=O)(=O)N(C)C)cc2)n1C	.	.	.	.	.
CCn1cc([N+](=O)[O-])c(C(=O)Nc2c(C)nn(Cc3c(F)c(F)c(F)c(F)c3F)c2C)n1	.	20974	.	.	.
Cc1cc(OC(=O)c2c(Cl)cc(Cl)cc2Cl)nc(C)n1	.	16417	.	.	.
CN(CC(=O)Nc1ccc(F)c(F)c1F)C(=O)c1ccc(=O)[nH]c1	.	.	.	.	.
CCCCCNC(=O)c1ccccc1SC	.	16772	.	.	.
CCc1nc(SCC(=O)c2ccc3c(c2)OCCO3)c2ccccc2n1	.	22675	.	.	.
CCCSc1nc2c(c(=O)[nH]c(=O)n2C)n1Cc1ccccc1	.	.	.	.	.
Fc1cccc(CN2CCN(c3ncccn3)CC2)c1	.	19248	.	.	.
COc1cc(NC(=O)N[C@H](C(=O)O)C(C)C)cc(OC)c1	.	21545	.	.	.
CCOc1ccc2nc(NC(=S)NCc3ccccc3)sc2c1	.	20242	.	.	.
Cc1ccc(CN(C)CCc2ccccn2)cc1	.	.	.	.	.
O=C(NCCCN1CCOCC1)c1cc2nc(-c3ccco3)cc(C(F)(F)F)n2n1	.	.	.	.	.
SMILES	BoNT-A LC inh2	Bead autofluor	Anthrax LF prot	BH1578 lux ind	BoNT-F LC inh
CCOC(=O)c1cnc(SCC(=O)OC)nc1N	.	.	.	.	.
Cc1nn(Cc2ccc(Cl)cc2)c(C)c1NC(=O)c1cc(-c2ccco2)on1	.	.	.	.	.
Cc1cc(Cl)c(S(=O)(=O)Nc2ccc3c(c2)OCO3)cc1OCC(N)=O	.	.	.	.	.
COc1ccc2c(c1)c1ncn(CCN3CCNCC3)c(=O)c1n2C	.	22441	.	.	.
CN(C)S(=O)(=O)c1ccc2nc(NC(=O)c3cccs3)sc2c1	.	21214	.	.	.
COc1ccccc1N1CCN(CCCCOc2c(OC)cccc2OC)CC1	.	.	.	.	.
O=C(c1cccs1)n1nc(-c2ccc(Cl)cc2)nc1NCc1ccco1	.	.	.	.	.
COc1cccc(-n2c(SCC#N)nnc2-c2cnccn2)c1	.	.	.	.	.
O=C(c1cc(-c2ccccc2)on1)N1CCc2ccccc2C1	.	.	.	.	.
CCN1CCN(c2ncnc3c2nnn3Cc2ccccc2)CC1	.	.	.	.	.
O=C(Nc1cc(SCCO)cc([N+](=O)[O-])c1)c1ccc(Br)o1	.	.	.	.	.
COc1ccc(-c2nn3c(-c4ccccn4)nnc3s2)cc1OC	?	19421	.	.	.
O=C(NCCCN1CCOCC1)c1ccc2c(c1)N(Cc1c(F)cccc1Cl)C(=O)CS2	.	.	.	.	.
O=C(CN1CCCCCC1)N1c2ccccc2C=Cc2ccccc21	?	19591	.	.	.
